Results: PubChem BioAssay AID1159580 (chemical genetic matrix, 2015)
Where “and” joins values, the source holds several entries; their conditions need not be identical. Identical values can stand only once. The whole screen tested about 5,500 compounds, of which about 2,000 (36%) were called active. Not shown: some 18% with an inconclusive outcome. Cut-off read from the data, not from the text of the source: active = normalized growth mostly below about 0.91 (no sharp cut-off); inconclusive = no clear call, values can overlap the other calls; inactive = mostly above about 0.92. Some of the results follow.

Assay: chemical genetic growth profiling, strain panel (AID 1159580);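 note: tested at 20 µM; growth read once vehicle control cultures reached saturation at 30 °C; 1 = growth at the plate median or of vehicle wells; lower values mean less growth of the strain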
Details: S. cerevisiae deletion strains, growth OD

Measured: normalized growth

CC(C)CCCC(C)[C@H]1CCC2C3CC=C4C[C@@H](O)CC[C@]4(C)C3CC[C@@]21C (some centres undefined)
inactive: locus YAL021C, strain ccr4, active compounds read low 0.974 | locus YAL026C, strain drs2, active compounds read low 0.96 | locus YAL030W, strain snc1, active compounds read low 0.979 | locus YBL061C, strain skt5, active compounds read low 0.99 | locus YBR009C, strain hhf1, active compounds read low 0.986 | locus YBR021W, strain FUR4, active compounds read low 1.01 | locus YBR023C, strain chs3, active compounds read low 0.989 | locus YBR171W, strain sec66, active compounds read low 0.987 | locus YBR229C, strain ROT2, active compounds read low 1.01 | locus YBR231C, strain swc5, active compounds read low 0.989 | locus YBR279W, strain paf1, active compounds read low 0.951 | locus YCL011C, strain gbp2, active compounds read low 0.972 | locus YCL016C, strain dcc1, active compounds read low 0.994 | locus YCL029C, strain bik1, active compounds read low 0.979 | locus YCL061C, strain MRC1, active compounds read low 0.985 | locus YCL069W, strain vba3, active compounds read low 0.964 | locus YCR088W, strain abp1, active compounds read low 0.992 | locus YDL005C, strain med2, active compounds read low 0.976 | locus YDL035C, strain GPR1, active compounds read low 1.03 | locus YDL040C, strain nat1, active compounds read low 0.986 | locus YDL074C, strain BRE1, active compounds read low 1.03 | locus YDL101C, strain DUN1, active compounds read low 1.01 | locus YDL134C, strain PPH21, active compounds read low 1.03 | locus YDL185W, strain tfp1, active compounds read low 0.994 | locus YDL192W, strain arf1, active compounds read low 0.992 | locus YDR001C, strain nth1, active compounds read low 0.981 | locus YDR069C, strain doa4, active compounds read low 0.966 | locus YDR101C, strain arx1, active compounds read low 0.962 | locus YDR137W, strain rgp1, active compounds read low 0.916 | locus YDR159W, strain sac3, active compounds read low 0.963 | locus YDR162C, strain NBP2, active compounds read low 1 | locus YDR195W, strain ref2 0.957 | locus YDR297W, strain sur2, active compounds read low 0.985 | locus YDR318W, strain mcm21, active compounds read low 1.01 | locus YDR334W, strain swr1, active compounds read low 0.964 | locus YDR335W, strain msn5, active compounds read low 0.996 | locus YDR388W, active compounds read low 0.988 | locus YDR392W, strain spt3, active compounds read low 0.935 | locus YDR502C, strain sam2, active compounds read low 0.974 | locus YEL003W, strain gim4, active compounds read low 0.982 | locus YEL037C, strain rad23, active compounds read low 0.953 | locus YEL061C, strain CIN8 (second series), active compounds read low 0.965 | locus YEL061C, strain CIN8, active compounds read low 1.01 | locus YER015W, strain faa2, active compounds read low 0.995 | locus YER016W, strain bim1, active compounds read low 0.987 | locus YER110C, active compounds read low 0.991 | locus YER111C, strain swi4, active compounds read low 0.985 | locus YER155C, strain BEM2 (second series), active compounds read low 0.984 | locus YER155C, strain BEM2, active compounds read low 1.01 | locus YER167W, strain BCK2, active compounds read low 1 | locus YFR010W, strain ubp6, active compounds read low 0.961 | locus YGL078C, strain dbp3, active compounds read low 0.996 | locus YGL086W, strain mad1, active compounds read low 0.991 | locus YGL167C, strain pmr1, active compounds read low 0.99 | locus YGL173C, strain kem1, active compounds read low 0.984 | locus YGL227W, strain vid30, active compounds read low 0.99 | locus YGL240W, strain doc1, active compounds read low 0.986 | locus YGL248W, strain PDE1, active compounds read low 1.03 | locus YGL253W, strain hxk2, active compounds read low 0.976 | locus YGR078C, strain PAC10, active compounds read low 1.01 | locus YGR135W, strain pre9, active compounds read low 1 | locus YGR252W, strain gcn5, active compounds read low 0.978 | locus YHR013C, strain ard1, active compounds read low 0.96 | locus YHR027C, strain rpn1, active compounds read low 0.997 | locus YHR030C, strain SLT2, active compounds read low 1.01 and 1.02 | locus YHR079C, strain IRE1 (second series), active compounds read low 0.997 | locus YHR079C, strain IRE1, active compounds read low 1.01 | locus YHR094C, strain hxt1, active compounds read low 0.988 | locus YHR129C, strain ARP1, active compounds read low 0.999 | locus YHR142W, strain chs7, active compounds read low 0.956 | locus YHR200W, strain rpn10, active compounds read low 0.995 | locus YIL066C, strain RNR3, active compounds read low 1.01 | locus YIL073C, strain SPO22, active compounds read low 1 | locus YIL125W, strain kgd1, active compounds read low 0.99 | locus YIR030C, strain dcg1, active compounds read low 0.987 | locus YJL092W, strain hpr5, active compounds read low 0.992 | locus YJL095W, strain BCK1 (second series), active compounds read low 0.987 | locus YJL095W, strain BCK1, active compounds read low 1.04 and 1.01 | locus YJL115W, strain asf1, active compounds read low 0.981 | locus YJL129C, strain trk1, active compounds read low 0.968 | locus YJL134W, strain LCB3, active compounds read low 1.01 | locus YJL154C, strain vps35, active compounds read low 0.981 | locus YJL164C, strain tpk1, active compounds read low 0.985 | locus YJL166W, strain qcr8, active compounds read low 0.985 | locus YJL168C, strain set2, active compounds read low 1 | locus YJL187C, strain SWE1 (second series), active compounds read low 1.01 | locus YJL187C, strain SWE1, active compounds read low 0.974 | locus YJR043C, strain POL32, active compounds read low 1.01 | locus YJR066W, strain TOR1, active compounds read low 0.987
